# Measured values taken from PubChem BioAssay.
# “And” between values parts separate entries of the source, which are not always exact repeats. Equal entries are not always repeated. Inconclusive results are not listed. The source made the active and inactive calls.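 How the source made its calls, unless noted: active means normalized viability below 100% at a tested concentration; inactive means the rest.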
# Experiments:
# [1] = viability loss in pontine glioma line – cell-based, SU-DIPG-XVII, MIPE5.0, CellTiter-Glo, qHTS, dose response (AID 1347060; cut-off not given, nearly all actives have AC50 up to about 26 µM); details: CellTiter-Glo ATP luminescence
# [2] = viability loss in pontine glioma line – cell-based, SU-DIPG-XIII, MIPE5.0, CellTiter-Glo, qHTS, dose response (AID 1347064; cut-off not given, nearly all actives have AC50 up to about 23 µM); details: CellTiter-Glo ATP luminescence
# [3] = viability loss in pontine glioma line – cell-based, SU-DIPG-XXV, MIPE5.0, CellTiter-Glo, qHTS, dose response (AID 1347065; cut-off not given, nearly all actives have AC50 up to about 26 µM;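 further: cells exposed to compound for 48 hours before ATP readout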); details: CellTiter-Glo ATP luminescence
# [4] = growth inhibition of DIPG cells – cell-based, MIPE4.0 library, CellTiter-Glo luminescence, qHTS (AID 1347066; cut-off not given, nearly all actives have AC50 up to about 30 µM;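 further: cells exposed to compound for 48 hours before readout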); details: SU-DIPG-VI viability, CellTiter-Glo ATP luminescence
# [5] = JHH-DIPG-1 glioma cell viability, MIPE5.0 library, CellTiter-Glo luminescence, qHTS (AID 1347067; cut-off not given, nearly all actives have AC50 up to about 26 µM;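 further: cells exposed to compound for 48 hours before readout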); details: JHH-DIPG-1 glioma viability, CellTiter-Glo ATP luminescence
# [6] = growth inhibition of DIPG cells – cell-based, MIPE5.0 library, qHTS (AID 1347068; cut-off not given, nearly all actives have IC50 up to about 30 µM); details: SU-DIPG-XXV viability
# [7] = viability loss with induced miR-34 in A549 – imaging, A549 dox-inducible miR-34, nuclei and caspase counts, primary screen (AID 1347080;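 active means compounds whose cell count with miR-34 switched on is under 0.7 times the count with it off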); details: A549 miR-34 inducible, Hoechst nuclei count, 48 h
# [8] = compounds altering HSF1 focus formation in cells – imaging, Selleck Cancer Library (AID 1347162; in the data active means plate-normalised HSF1 focus index below about 0.46); details: human cells, HSF1 nuclear foci imaging, at 10 µM; SSMD: measured here: HSF1 foci SSMD mean; cell count: measured here: cell number; plate-normalised HSF1 focus index: stronger effect = lower value
# [9] = MELAS cybrid and Rieske KO viability enhancers – cell-based, MELAS cybrids, Rieske KO mouse fibroblasts, CellTiter-Glo, primary screen (AID 1508586;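 active means mean z-score across replicates of 1.96 or higher in either the MELAS or the Rieske mutant cell line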;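 further: z relative to plate mean and SD of compound and empty wells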); details: low glucose
# [10] = drug combination growth inhibition, ovarian cancer – cell-based, oncology-focused library, rucaparib conditional, profiling panel (AID 1508598); details: patient-derived ovarian cancer cells, CellTiter-Glo viability, 144 h, stronger effect = lower value
# [11] = growth inhibition, single agent or in combination, cell-based, chromothripsis tumors, cisplatin or BGB combos (AID 1671449; in the data active means inhibition above about 80%;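 further: cells exposed for 96 hours; 0% = vehicle DMSO and 100% = killing by high DMSO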); details: LFS_MB_P medulloblastoma cells
# [12] = growth inhibition, single agent and combos, cell-based, chromothripsis tumors, cisplatin or BGB combos (AID 1671450; in the data active means inhibition above about 80%;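 further: cells exposed to compound for four days; 0% = vehicle DMSO and 100% = cell killing by high DMSO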); details: HDN33 neuroblastoma cells, stronger effect = higher value
# [13] = growth inhibition, single agents and combos, ICB984, cell-based, cisplatin or BGB combos, synergistic combos for chromothripsis tumors (AID 1671451; call rule not given here;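 further: cells exposed for 96 hours before readout; 0% = vehicle DMSO and 100% = killing by high DMSO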); details: ICB984 medulloblastoma cells, drug combinations, stronger effect = higher value
# [14] = growth inhibition, single agents and combos, HTB85, cell-based, BGB or cisplatin IC20 combos, synergistic combos for chromothripsis tumors (AID 1671453; in the data active means inhibition above about 80%;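 further: cells exposed for 96 hours before readout; 0% = vehicle DMSO and 100% = high DMSO killing control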); details: HTB85 osteosarcoma cells, drug combinations, stronger effect = higher value
# [15] = growth inhibition, MDA-MB-436, cell-based, BGB or cisplatin combos, synergistic combos for chromothripsis tumors (AID 1671458; call rule not given here;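 further: cells exposed for 96 hours; 0% = vehicle DMSO and 100% = killing by high DMSO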); details: MDA-MB-436 breast carcinoma growth inhibition, drug combinations, stronger effect = higher value
# [16] = BT084 cell growth, single and combined drugs, ICGC_MB145, cisplatin and BGB IC40 combos (AID 1671461; in the data active means inhibition above about 80%;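 further: cells exposed to drugs for 96 hours; 0% = vehicle DMSO and 100% = high DMSO full killing control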); details: BT084 medulloblastoma cells, drug combinations, stronger effect = higher value
# [17] = RCMB18 cell growth, single agent and combined, cisplatin and BGB IC40 combos (AID 1671462; in the data active means inhibition above about 80%;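 further: cells exposed to compound for four days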); details: RCMB18 medulloblastoma cells, stronger effect = higher value
compound,measurement,setting,value
NC(=O)c1ccc(I)c([N+](=O)[O-])c1,outcome,[1],inactive
same,outcome,[2],inactive
same,outcome,[3],inactive
same,outcome,[4],inactive
same,outcome,[5],inactive
same,outcome,[6],inactive
same,fold change,"[7]; stronger effect = lower value, cell number ratio, induced over uninduced",0.861 (inactive)
same,fold change,[7]; measured here: relative caspase fold change +Dox/-Dox,0.928
same,cell count,"[7]; measured here: total cells with miR-34 induction, stronger effect = lower value",7270
same,cell count,[7]; measured here: total cells without miR-34 induction,8450
same,SSMD,[8],1.45
same,cell count,[8],6730
same,plate-normalised HSF1 focus index,[8],1.07 (inactive)
same,z-score,"[9]; MELAS cybrid survival, CellTiter-Glo 48 h, stronger effect = higher value",-0.444 (inactive)
same,z-score,"[9]; Rieske KO mouse fibroblast survival, CellTiter-Glo 72 h",0.628
same,viability,"[10]; at 0.000305 µM, OCI-C5x cells, with rucaparib 10 µM, 100% = cells with rucaparib alone",109% (inactive)
same,viability,"[10]; at 0.000305 µM, OCI-C5x cells, without rucaparib",119% (inactive)
same,viability,"[10]; at 0.000305 µM, OCI-P5x cells, with rucaparib 20 µM, 100% = cells with rucaparib alone",98.3% (active)
same,viability,"[10]; at 0.000305 µM, OCI-P5x cells, without rucaparib",94.7% (active)
same,viability,"[10]; at 0.00122 µM, OCI-C5x cells, with rucaparib 10 µM, 100% = cells with rucaparib alone",110% (inactive)
same,viability,"[10]; at 0.00122 µM, OCI-C5x cells, without rucaparib",116% (inactive)
same,viability,"[10]; at 0.00122 µM, OCI-P5x cells, with rucaparib 20 µM, 100% = cells with rucaparib alone",102% (inactive)
same,viability,"[10]; at 0.00122 µM, OCI-P5x cells, without rucaparib",97.6% (active)
same,viability,"[10]; at 0.00488 µM, OCI-C5x cells, with rucaparib 10 µM, 100% = cells with rucaparib alone",113% (inactive)
same,viability,"[10]; at 0.00488 µM, OCI-C5x cells, without rucaparib",127% (inactive)
same,viability,"[10]; at 0.00488 µM, OCI-P5x cells, with rucaparib 20 µM, 100% = cells with rucaparib alone",101% (inactive)
same,viability,"[10]; at 0.00488 µM, OCI-P5x cells, without rucaparib",102% (inactive)
same,viability,"[10]; at 0.0195 µM, OCI-C5x cells, with rucaparib 10 µM, 100% = cells with rucaparib alone",127% (inactive)
same,viability,"[10]; at 0.0195 µM, OCI-C5x cells, without rucaparib",126% (inactive)
same,viability,"[10]; at 0.0195 µM, OCI-P5x cells, with rucaparib 20 µM, 100% = cells with rucaparib alone",103% (inactive)
same,viability,"[10]; at 0.0195 µM, OCI-P5x cells, without rucaparib",95.1% (active)
same,viability,"[10]; at 0.0781 µM, OCI-C5x cells, with rucaparib 10 µM, 100% = cells with rucaparib alone",119% (inactive)
same,viability,"[10]; at 0.0781 µM, OCI-C5x cells, without rucaparib",117% (inactive)
same,viability,"[10]; at 0.0781 µM, OCI-P5x cells, with rucaparib 20 µM, 100% = cells with rucaparib alone",97.2% (active)
same,viability,"[10]; at 0.0781 µM, OCI-P5x cells, without rucaparib",102% (inactive)
same,viability,"[10]; at 0.313 µM, OCI-C5x cells, with rucaparib 10 µM, 100% = cells with rucaparib alone",115% (inactive)
same,viability,"[10]; at 0.313 µM, OCI-C5x cells, without rucaparib",117% (inactive)
same,viability,"[10]; at 0.313 µM, OCI-P5x cells, with rucaparib 20 µM, 100% = cells with rucaparib alone",101% (inactive)
same,viability,"[10]; at 0.313 µM, OCI-P5x cells, without rucaparib",88.7% (active)
same,viability,"[10]; at 1.25 µM, OCI-C5x cells, with rucaparib 10 µM, 100% = cells with rucaparib alone",114% (inactive)
same,viability,"[10]; at 1.25 µM, OCI-C5x cells, without rucaparib",122% (inactive)
same,viability,"[10]; at 1.25 µM, OCI-P5x cells, with rucaparib 20 µM, 100% = cells with rucaparib alone",94.9% (active)
same,viability,"[10]; at 1.25 µM, OCI-P5x cells, without rucaparib",94.9% (active)
same,viability,"[10]; at 5 µM, OCI-C5x cells, with rucaparib 10 µM, 100% = cells with rucaparib alone",102% (inactive)
same,viability,"[10]; at 5 µM, OCI-C5x cells, without rucaparib",122% (inactive)
same,viability,"[10]; at 5 µM, OCI-P5x cells, with rucaparib 20 µM, 100% = cells with rucaparib alone",110% (inactive)
same,viability,"[10]; at 5 µM, OCI-P5x cells, without rucaparib",91.7% (active)
same,inhibition,"[11]; at 0.5 µM, stronger effect = higher value",-30.4% (inactive) and -3.77% (inactive)
same,inhibition,"[11]; measured here: combination with BGB IC20, at 0.005 µM",11.8% and -4.71%
same,inhibition,"[11]; measured here: combination with BGB IC40, at 0.005 µM",-7.86% and -37.5%
same,inhibition,"[11]; measured here: combination with BGB IC40, at 0.05 µM",5% and -21.1%
same,inhibition,"[11]; measured here: combination with cisplatin, at 0.5 µM, stronger effect = higher value",-54.2% and -27.9%
same,inhibition,"[11]; measured here: combination with cisplatin, at 5 µM, stronger effect = higher value",-10.7% and -15.7%
same,inhibition,"[12]; BGB combo, at 5 µM",13.3% and -25.3%
same,inhibition,[12]; at 0.5 µM,0.82% (inactive) and -18.3% (inactive)
same,inhibition,"[12]; cisplatin combo, at 5 µM",6.61% and -13.4%
same,inhibition,"[12]; measured here: with BGB IC20 combination, at 0.5 µM",-4.77% and -10.4%
same,inhibition,"[12]; measured here: with cisplatin IC20 combination, at 0.5 µM",8.47% and -16.9%
same,inhibition,"[12]; single agent, at 5 µM",-4.01% and -42.6%
same,inhibition,"[13]; BGB IC20 combo, at 0.005 µM",6.79% and -19.8%
same,inhibition,"[13]; BGB IC40 combo, at 0.005 µM",-8.71% and -63.3%
same,inhibition,"[13]; BGB IC40 combo, at 0.05 µM",6.96% and -25.8%
same,inhibition,[13]; at 0.5 µM,-18.4% (inactive) and -40.8% (inactive)
same,inhibition,"[13]; cisplatin combo, at 0.05 µM",4.36% and -30.8%
same,inhibition,"[13]; cisplatin combo, at 0.5 µM",-11.9% and -53.2%
same,inhibition,"[13]; cisplatin combo, at 5 µM",-10.4% and -25.8%
same,inhibition,"[13]; measured here: 5 uM single agent, at 5 µM",-7.67% and -25%
same,inhibition,[14]; at 0.5 µM,9.09% (inactive) and -11.2% (inactive)
same,inhibition,"[14]; measured here: with BGB IC20, at 0.5 µM",18.2% and -8.85%
same,inhibition,"[14]; measured here: with BGB IC20, at 5 µM",-13% and -0.795%
same,inhibition,"[14]; measured here: with cisplatin IC20, at 0.5 µM",-4.67% and -22.1%
same,inhibition,"[14]; measured here: with cisplatin IC20, at 5 µM",-22.8% and -21.8%
same,inhibition,"[14]; single agent, at 5 µM",-0.511% and -17.6%
same,inhibition,[15]; at 0.5 µM,-14.6% (inactive) and -27.1% (inactive)
same,inhibition,"[15]; measured here: BGB combination, at 0.5 µM",-12.7% and -19.7%
same,inhibition,"[15]; measured here: BGB combination, at 5 µM",6.5% and -14.3%
same,inhibition,"[15]; measured here: cisplatin combination, at 0.5 µM",-24.5% and -37.3%
same,inhibition,"[15]; measured here: cisplatin combination, at 5 µM",-16.7% and -24%
same,inhibition,[16]; at 0.5 µM,-19.3% (inactive) and -16.2% (inactive)
same,inhibition,"[16]; cisplatin combination, at 0.5 µM",8.84% and -1.53%
same,inhibition,"[16]; cisplatin combination, at 5 µM",4.99% and 0.215%
same,inhibition,"[16]; measured here: BGB IC40 combination 0.05 uM, at 0.05 µM",25.4% and -22.5%
same,inhibition,"[16]; single agent, at 5 µM",-9.27% and -35.4%
same,inhibition,[17]; at 0.5 µM,2.19% (inactive) and -9.96% (inactive)
same,inhibition,"[17]; cisplatin combo, at 5 µM",15.5% and 33.9%
same,inhibition,"[17]; measured here: BGB IC40 combination, at 0.05 µM",-12.1% and -17.3%
same,inhibition,"[17]; measured here: combination with cisplatin, at 0.5 µM",21.4% and 23.8%
same,inhibition,"[17]; single agent, at 5 µM",-9.55% and -39.2%
